GPR151 activ – activators of human GPR151; activation, % at 11.2 µM; Q8TDV0; AID 1508602; PathHunter beta-arrestin GPR151 cells, luminescence; actives 1% (n = 650,000); in the data active = activation above about 4.9%;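 note: 0% = median of compound wells and 100% = cells with positive control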
Target sequence (Q8TDV0 whole entry, looked up): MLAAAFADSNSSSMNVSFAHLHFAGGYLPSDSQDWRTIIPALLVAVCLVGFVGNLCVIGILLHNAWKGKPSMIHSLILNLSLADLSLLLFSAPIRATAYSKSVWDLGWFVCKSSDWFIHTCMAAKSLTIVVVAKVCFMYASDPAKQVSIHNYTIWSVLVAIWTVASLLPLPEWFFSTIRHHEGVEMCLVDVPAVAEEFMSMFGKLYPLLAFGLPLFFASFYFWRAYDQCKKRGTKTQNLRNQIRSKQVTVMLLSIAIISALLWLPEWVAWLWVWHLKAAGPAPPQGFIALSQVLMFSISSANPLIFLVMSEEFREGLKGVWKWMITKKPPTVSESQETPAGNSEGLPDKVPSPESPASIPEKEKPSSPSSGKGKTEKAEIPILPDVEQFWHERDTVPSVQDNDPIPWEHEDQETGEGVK
MITF primary – inhibitors of human MITF | AlphaScreen MITF homodimerization, bead proximity signal | inhibition, % at 2.6 µM | actives 0.91% (n = 650,000); in the data active = inhibition above about 50%;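 note: 0% = vehicle wells with protein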
FBW7 act – human FBW7 E3 ligase activation, primary screen. Q969H0. AlphaScreen FBW7–phospho-cyclin E peptide binding, activator screen. normalized activity (activation), % at 26.1 µM. actives 0.13% (n = 650,000). AID 1259310; in the data active = normalized activity above about 1.9%;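 note: purified mutant Fbw7 with reduced substrate affinity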
TEAD-YAP block – TEAD-YAP interaction inhibition; HEK-TIYL cells, TEAD-Gal4/YAP UAS-luciferase luminescence; inhibition, % at 9.12 µM; actives 1.4% (n = 640,000); AID 1259422; in the data active = inhibition above about 32%;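 note: 0% = median of test compound wells and 100% = reference inhibitor wells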
Numbers without * were called inactive; . = no result given. Compounds with a hit are over-represented: about 3.4% of the library has one in this group of screens.

SMILES	GPR151 activ	MITF primary	FBW7 act	TEAD-YAP block
CCc1ccccc1NC(=S)N1CCC(N(C)CCN2CCOCC2)CC1	0	-3	1	5
O=S(=O)(N=S(N1CCOCC1)N1CCOCC1)c1ccccc1	-1	9	0	-7
c1ccc(-c2cc(N3CCc4ccccc4C3)nc(-c3ccccn3)n2)nc1	1	85*	-1	69*
N#Cc1c(NC(=O)C2CC2c2ccccc2)sc2c1CCC2 (stereo not drawn)	3	-16	0	43*
CC(C)N(CCNC(=O)c1cccc(-c2ccccc2)n1)C(C)C	-1	15	0	3
N/C(=N\OC(=O)c1ccccc1I)c1ccccn1	-5	-14	0	-27
COc1ccc(C(=O)Oc2cc3c4c(c2)C(C)=CC(C)(C)N4C(=O)C3=O)cc1OC	0	10	0	9
COc1ccccc1N1CCN(Cc2cc(COCc3ccccc3)c3cccnc3c2O)CC1	0	49	-1	74*
O=C(CN1C(=O)C2C3C=CC(C4CC34)C2C1=O)N1CCC(c2ccncc2)CC1 (stereo not drawn)	2	10	1	50*
Cc1oc(-c2ccccc2)nc1CSc1nnc(C)n2c1cc1occc12	-1	-7	0	-7
O=c1[nH]c(N/N=C/c2ccc(O)cc2O)nnc1Cc1ccccc1	-1	104*	0	8
Cc1ccc2sc(-c3ccc(NC(=O)/C=C\C(=O)O)cc3)nc2c1	-6	5	0	90*
O=C(NCCC1=CCCCC1)c1ccc2c(=O)n(C3CCCCC3)c(=S)[nH]c2c1	0	1	0	-14
CC(C)(C)c1ccc(OCC(=O)Nc2ccncc2)c(Br)c1	1	-7	0	34*
CC(C)(C)c1nnc(NC(=O)c2cccnc2Cl)s1	2	-9	0	-3
C=CCNS(=O)(=O)c1cccc(C(C)=O)c1	1	14	0	-1
O=C(CN1Cc2ccccc2C1=O)N1CCN(c2ccccc2F)CC1	0	9	0	6
COc1ccc(CN2CCCC(C(=O)NN)C2)cc1 (stereo not drawn)	-1	36	0	0
O=[N+]([O-])c1cc(-c2ccc(/C=N\n3cnnc3)o2)ccc1O	-3	58*	0	5
Cc1c2c(=O)n(-c3nc4ccccc4s3)[nH]c2cc(=O)n1Cc1ccccc1	1	71*	0	-3
CCc1ccc(C2C(C#N)=C(N)N(c3ccc(F)cc3)C3=C2C(=O)CCC3)s1 (stereo not drawn)	-1	-8	0	-2
O=C(Nc1ccc2oc(=O)ccc2c1)C1COc2ccccc2O1 (stereo not drawn)	1	-7	0	-17
Cc1ccccc1C(=O)/C=c1\[nH]c(=O)/c(=C\c2cccc(O)c2)s1	0	4	0	57*
CC12COC3(C(=O)Nc4nc5ccccc5s4)CC1CCC32C (stereo not drawn)	0	-3	0	67*
COC(=O)[C@@H](NC(=O)c1cc(COc2c(F)cccc2F)on1)c1ccccc1	1	13	0	-1
SMILES	GPR151 activ	MITF primary	FBW7 act	TEAD-YAP block
CCc1ccccc1OC[C@@H](O)CNC1CCCc2ccccc21 (stereo partly drawn)	1	13	0	.
CCOc1ccc(S(=O)(=O)Nc2ccccc2OC)cc1	0	0	0	42*
Cc1ccc(Oc2ccc(-c3cnc4ccccc4n3)cc2[N+](=O)[O-])c(-n2nc3ccccc3n2)c1	1	6	0	-1
O=[N+]([O-])c1cccnc1N/N=C/c1ccccc1O	-2	14	0	47*
CC(=O)c1ccc2c(c1)C1C=CCC1C(c1ccc(C(=O)O)cc1)N2 (stereo not drawn)	1	67*	-1	-3
COc1cc(Cl)ccc1S(=O)(=O)n1nc(C)cc1C	1	-4	0	-1
COc1ccc(Br)cc1C1CC(=O)c2c(ccc3ccccc23)N1 (stereo not drawn)	0	2	0	37*
O=[N+]([O-])c1ccccc1NC(=S)N/N=C/c1ccc(O)c(O)c1	2	-19	-1	-54
CCOC(=O)c1[nH]c(C)c(C(=O)Nc2ccccc2SC)c1C	1	-3	0	52*
Cc1cc(NC(=O)CSc2nnc(Cc3cccn3C)n2-c2ccccc2)no1	0	-8	0	7
CN(c1ncccc1CNc1nc(Nc2ccc3c(c2)CC(=O)N3)ncc1C(F)(F)F)S(C)(=O)=O	-1	7	0	77*
COc1ccc(-n2c(=S)[nH]c3cc(C(=O)Nc4cccc(C)c4)ccc3c2=O)c(OC)c1	2	8	0	48*
CCC(=O)NC(c1nnc2n1CCN(Cc1ccco1)CC2)C(C)C (stereo not drawn)	0	-15	0	-1
CCCCN(c1ccccc1)c1ncnc2c1cnn2C	0	-12	0	-15
CNC(=O)c1ccccc1Nc1cc(NC(=O)Cc2cccc(OC)c2)ncc1C(F)(F)F	1	-10	0	64*
COc1ccc(Cc2nnc(N/N=C/c3cc([N+](=O)[O-])ccc3O)[nH]c2=O)cc1OC	2	115*	0	-2
O=C(Nc1nc(-c2ccccn2)cs1)c1ccc(S(=O)(=O)N2CCOCC2)cc1	-1	49	0	48*
Cc1noc(C)c1-c1nc(NCc2nc3ccccc3[nH]2)c2ncn(-c3ccsc3)c2n1	0	18	0	8
COc1ccc(NS(=O)(=O)c2cc(C)ccc2OC)cc1OC	-2	3	1	0
COc1cccc(NC(=O)CSc2nnc(-c3ccncc3)n2-c2ccccc2C)c1	0	-23	0	14
O=C(N/N=C/c1ccc(O)c(O)c1O)c1cccnc1	-1	79*	-1	4
COC(=O)c1ccc2c(=O)n(CC3CCCO3)c(SCC(=O)Nc3ccc(C)cc3)nc2c1 (stereo not drawn)	2	0	0	4
O=C(c1ccc(Cl)cc1)c1conc1C(=O)c1cccs1	-1	8	0	8
O=C(Cc1ccc(F)cc1)Nc1c2c(nn1-c1ccccc1)CS(=O)C2 (stereo not drawn)	0	15	0	-3
CN(C(=O)c1ccc(-n2cnnn2)cc1)C1CC(C)(C)N(C)C(C)(C)C1	2	14	1	-3
